High-throughput results from PubChem.
In the library only some 21% were active in any assay of this set; here they are far more common.
Pf growth 48h = P. falciparum growth inhibition at 48 hours (one generation); P. falciparum luciferase growth in erythrocytes, 48 h; Potency, µM (series often up to 28.7 µM), most hits filed as inhibitors; 310,000 tested, 5.9% active
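Luciferase-expressing P. falciparum in infected erythrocytes (2% hematocrit, 0.1% parasitemia final) in RPMI 1640/0.5% Albumax were exposed to compound for 48 hours at 37 C, 5% CO2; growth read as luminescence.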
NS1 function inh = blocks influenza NS1 protein function | Potency, µM (series often up to 46.1 µM) | 270,000 tested, 0.4% active | AID 2326; calls by dose curve; also: actives are rising curves; nearly all actives have a fitted effect of over 50% in size
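Growth recovery, yeast-based: influenza A NS1 expressed in S. cerevisiae causes slow growth, and suppressors are detected by OD600. The parent strain without NS1 is used as positive control.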
Pf growth 96h = P. falciparum growth inhibition at 96 hour, primary screen for plastid delayed-death inhibitors. P. falciparum luciferase reporter growth, 96 h. Potency, µM (highest dose often 28.7 µM), hits mostly inhibitors. 320,000 tested, 6.9% active
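Parasite growth measured via integrated firefly luciferase reporter in P. falciparum. Infected erythrocytes at 2% hematocrit, 0.05% parasitemia final were treated 96 hours at 37 C under 5% CO2, and luminescence was read.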
Shiga toxin inh = Shiga toxin inhibition; Vero cells, Shiga toxin protein synthesis inhibition reporter; inhibition, % at 38.7 µM; 290,000 tested, 9.2% active; AID 2315; in the data active = inhibition mostly above about 28%, no sharp cut-off; inactive = mostly below about 43%
CHX counter = counter-screen hit for Shiga toxin inhibitors, cycloheximide; cell reporter, cycloheximide protein synthesis inhibition counterscreen; max response, %; 300,000 tested, 12% active; AID 2314; in the data active = max response mostly above about 13%, no sharp cut-off; inactive = mostly below about 14%; also: read at 38.3 µM for the half of the compounds with a filed dose
Giardia FBPA inh = Giardia lamblia aldolase inhibition | A8B2U2 | AID 2451 | purified Giardia FBPA | Potency, µM (doses to about 59.6 µM), usual class: inhibitors | 290,000 tested, 0.71% active; also: nearly all actives have a fitted effect of over 55% in size
Target sequence (A8B2U2 whole entry, looked up): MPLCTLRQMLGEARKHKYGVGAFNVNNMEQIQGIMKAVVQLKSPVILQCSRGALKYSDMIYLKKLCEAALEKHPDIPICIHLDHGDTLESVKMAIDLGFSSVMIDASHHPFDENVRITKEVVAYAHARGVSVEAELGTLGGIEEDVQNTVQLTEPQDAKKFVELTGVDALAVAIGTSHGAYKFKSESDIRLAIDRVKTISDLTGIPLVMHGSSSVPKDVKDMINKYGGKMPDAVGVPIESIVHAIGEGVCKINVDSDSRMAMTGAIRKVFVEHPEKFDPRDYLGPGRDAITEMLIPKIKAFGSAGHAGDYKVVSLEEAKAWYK
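Giardia FBPA (40 nM reagent) was preincubated 10 min at RT with compound (up to 57.5 uM final), then substrate plus GAPDH/TPI/NAD/arsenate coupling system with diaphorase/resazurin was added; resorufin fluorescence (525/598 nm) was read after 20 min.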
Hits are given with their value; n = inactive; u = inconclusive; x = no result given. Unless noted, calls follow the shape of the dose curve; as a rule, active = well fitted curve in the direction sought with a large enough effect; inconclusive = small, poorly fitted or top-dose-only effect, or another doubt; inactive = no such curve, though single readings can be large; an effect the other way counts as inactive or inconclusive.

SMILES	Pf growth 48h	NS1 function inh	Pf growth 96h	Shiga toxin inh	CHX counter	Giardia FBPA inh
Cc1cc(C(=O)N2CCCC(C(=O)c3ccc4ccccc4c3)C2)n(C)n1 (stereo not given)	u	n	n	n	n	n
Cc1nnc(N/N=C/C(C)c2ccccc2)[nH]c1=O (stereo not given)	n	n	n	n	n	u
COC(C(=O)Nc1ccnn1C1CCN(Cc2cnn(C(C)C)c2)CC1)c1ccccc1 (stereo not given)	u	n	n	n	n	x
CC(=O)c1cnc(Nc2ccccc2)s1	x	n	n	n	34	n
COc1cc(OC)c(OC)cc1/C=C1\CC(C)C/C(=C\c2cc(OC)c(OC)cc2OC)C1=O (stereo not given)	4.7µM	n	u	n	n	n
NS(=O)(=O)c1ccc(CCNC(=O)C(=O)c2cn(CC(=O)N3CCCC3)c3ccccc23)cc1	u	n	u	n	n	n
Cc1cccc(NC(=O)c2ccoc2C)n1	n	n	x	83.7	29.0	n
COc1ccc(-c2nn(-c3ccccc3)cc2C(=O)NCC(c2cccs2)N2CCOCC2)cc1 (stereo not given)	13µM	x	u	x	x	x
CCOC(=O)c1[nH]c(C)c(C(=O)NCCC2=CCCCC2)c1C	n	n	5.22µM	n	n	n
CCNC(=O)NC(=O)C(C)SCc1ccccc1C (stereo not given)	n	n	6.57µM	n	n	n
CC(O)[C@H]1CN=C(N)N1CCCCC1CCCCC1 (stereo not given in full)	9.3µM	n	3.3µM	n	n	n
CCN(c1ccccc1)S(=O)(=O)c1ccc(C(=O)Nc2ccccn2)cc1	u	x	n	x	x	x
CCc1ccc(C(=O)COC(=O)c2cccc(N3C(=O)c4c(C)nc5ccccc5c4C3=O)c2)cc1	n	n	u	103	56	x
CCCC[C@H]1CCCO[C@@](C(=O)NCc2cc(C)n(C)n2)(C(F)(F)F)C1	x	x	x	n	n	n
O=C(CCNC(=O)c1ccc([N+](=O)[O-])cc1)Nc1ccc(F)cc1	n	n	n	n	n	n
COc1ccc(-c2csc(NC(=O)c3c(OC)cccc3OC)n2)cc1	5.9µM	n	u	n	n	n
O=C(COc1cc2oc(=O)c3c(c2cc1Cl)CCC3)N1C[C@H]2C[C@@H](C1)c1cccc(=O)n1C2	u	n	u	n	n	n
Cn1nnnc1SCC(=O)NCc1ccccc1	n	n	n	n	n	n
[O-][n+]1c2ccccc2c2n1CCCN=C2c1ccc(Cl)cc1	n	x	n	x	x	x
CN(C)c1ccc(-c2nc3ccccc3c(=O)[nH]2)cc1	n	n	n	37	36	n
Cc1ccsc1CN(C)C(=O)CCc1nnc(COc2ccccc2)o1	n	n	n	56	35	n
